Our source for the outcome values is PubChem BioAssay (NCATS).

Structures are written as SMILES. Inconclusive results are not listed. Activity calls are given as the source filed them. The call rests on the fitted dose curve; in most records, active means well fitted inhibition curve with a large enough effect; inconclusive means small, poorly fitted or top-dose-only effect; inactive means flat fitted curve, though single readings scatter.
Further: nearly all actives have a fitted effect of over 60% in size.

The first assay relates to NIH3T3. The assay is described as follows: Cytotoxic Profiling of Annotated Libraries Using Quantitative High-Throughput Screening (AID 1296008). The conditions noted are these: Five cell lines viability, CellTiter-Glo ATP luminescence, 48-72 h; max response: stronger effect = lower value. The method in brief:
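Compounds were pin-transferred onto cells and incubated 48 or 72 hr at 37 degree Celsius, 95% humidity. CellTiter-Glo was added, plates sat 10 min at room temperature, then ATP-coupled luminescence was imaged as the viability read-out.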
For orientation: Cellular ATP, detected with luciferase, serves as a proxy for viable cell number.
Regarding `COC(=O)c1c(CC=C(C)C)c(OC2OC(CO)C(O)C(O)C2O)c2ccccc2c1OC1OC(CO)C(O)C(O)C1O` (stereo unspecified), the result was inactive.
Same read-out and setting: the value for `C[C@]1(O)CC[C@@H]2C(C(=O)O)=CO[C@@H](O[C@@H]3O[C@H](COC(=O)/C=C/c4ccc(O)c(O)c4)[C@@H](O)[C@H](O)[C@H]3O)[C@@H]21` was “inactive”; that for `CC(C)(O)C1CC=C(C(=O)OC[C@H]2O[C@@H](Oc3cc(C(=O)O)cc(O)c3O)[C@H](O)[C@@H](O)[C@@H]2O)CC1` (stereo partly specified) was “inactive”.
Same read-out and setting: the result for `COc1cc2c(cc1O)CC(O)(CO)C(CO)C2c1ccc(OC2OC(CO)C(O)C(O)C2O)c(OC)c1` (stereo unspecified) reads “inactive”; that for `O=C(O)CC/C=C\C[C@H]1CO[C@@H](c2ccccc2Cl)O[C@H]1c1ccccc1O`, “inactive”.

In another assay the test system is HACAT. Nature of the assay: qHTS assay to identify novel small-molecules to repurpose for Merkel cell carcinoma treatment (AID 1296009). The following applies: MCC and control cell lines, CellTiter-Glo viability, 72 h; at 44.8 µM (top of the series) unless noted. The method in brief:
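Viability readout: ATP luminescence (CellTiter-Glo) after 72 hr drug exposure at 37 degree celsius. Dose-response format was 8 points for NPC and 11 points for MIPE; data normalized to in-plate controls.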
With `C/C(=C\CCC1(C)C2CC3C(C2)C31C)C(=O)O` (stereo unspecified), the outcome was inactive.
The same measure, in the same setting: the value for `CCCC1=CC2=C(CO1)C(=O)C(C)(O)C(OC(=O)c1c(C)cc(OC)cc1O)C2` (stereo unspecified) was “inactive [at 17.4 µM]”; that for `COc1cnc(-n2cnc(C)n2)c2[nH]cc(C(=O)C(=O)N3CCN(C(=O)c4ccccc4)CC3)c12` was “inactive”; that for `CCCC/C=C\CCCCCc1cc(=O)c2ccccc2n1C` was “inactive”.
For `CCN1CCN(C(=O)N[C@@H](C(=O)N[C@@H]2C(=O)N3[C@@H]2SC(C)(C)[C@@H]3C(=O)O)c2ccccc2)C(=O)C1=O`, the outcome was inactive.
As to `C[C@@H]1O[C@@H](O[C@@H]2[C@@H](O)[C@H](O[C@H]3[C@H](O[C@H]4CC[C@@]5(C)C(CC[C@]6(C)C5CC=C5[C@@H]7CC(C)(C)CC[C@]7(C(=O)O[C@@H]7O[C@H](CO)[C@@H](O)[C@H](O)[C@H]7O)CC[C@]56C)C4(C)C)O[C@H](C(=O)O)[C@@H](O)[C@@H]3O)OC[C@H]2O)[C@H](O)[C@H](O)[C@H]1O` (stereo partly specified), the outcome is “inactive [at 9.27 µM]”.
